Assay outcomes as filed in PubChem.
Tau fibril ThT = inhibitors of human tau fibril formation, thioflavin T binding; P10636; recombinant tau K18 P301L, heparin-induced fibrillization, ThT fluorescence; Potency, µM (doses to about 57.4 µM), most hits filed as inhibitors; hit rate 2.1% among 270,000; AID 1460; also: nearly all actives have a fitted effect of over 55% in size
Target sequence (P10636 561-689 P618L limits assumed): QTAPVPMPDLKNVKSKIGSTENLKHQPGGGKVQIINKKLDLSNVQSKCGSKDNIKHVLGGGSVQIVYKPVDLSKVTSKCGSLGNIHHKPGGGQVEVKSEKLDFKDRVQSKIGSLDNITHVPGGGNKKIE
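In this qHTS, human K18 P301L tau is incubated with compound and heparin for 6 hr at 37 C, and Thioflavin T fluorescence then reports fibril load.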
Tau fluor counter = counter-screen for tau fibril formation inhibitors. tau K18 P301L (four-repeat tau fragment) Alexa594 fluorescence, heparin fibrillization. Potency, µM (titrated, usually from 57.7 µM). hit rate 0.93% among 280,000. AID 1463; also: nearly all actives have a fitted effect of over 55% in size
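Human K18 P301L tau (15 uM unlabeled plus 0.24 uM Alexa 594-labeled, final) in 100 mM sodium acetate pH 7 was mixed with compound and 20 uM heparin and incubated 6 hr at 37 C.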
FBPA coupling cs = inhibits coupling enzyme system, counter-screen for aldolase hits; coupling enzyme system counterscreen, AmpLite Red fluorescence; activity change, negative = inhibition, % at 58.2 µM, hits read low; hit rate 0.67% among 290,000; in the data active = activity change below about -30%
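Compounds tested against the coupling enzymes alone at 57.5 uM final; readout was AmpLite Red fluorescence (525/598 nm) after 20 min at RT.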
Sfp inh = blocks B. subtilis Sfp PPTase activity. Q9F4F7. Biochemical Sfp PPTase activity, qHTS. Potency, µM, actives largely listed as inhibitors. hit rate 3.5% among 310,000. AID 1490;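 also: the enzyme is Sfp with the accession as filed and its product quenches rhodamine fluorescence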
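Step 1, compound plus 15 nM Sfp-PPTase, 15 min, room temperature. Step 2, add rhodamine-CoA (5 uM) and BHQ-2-YbbR (12.5 uM). Step 3, read 525/598 nm fluorescence at 0 and 30 min.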
G9a inh = G9a (human) methyltransferase inhibition; G9a H3K9 monomethylation, AlphaScreen, 2 h; hit rate 8.8% among 350,000; Potency, µM (titrated, usually from 102 µM), actives largely listed as inhibitors; also: nearly all actives have a fitted effect of over 75% in size
Target sequence (Q96KQ7 913-1193 limits assumed): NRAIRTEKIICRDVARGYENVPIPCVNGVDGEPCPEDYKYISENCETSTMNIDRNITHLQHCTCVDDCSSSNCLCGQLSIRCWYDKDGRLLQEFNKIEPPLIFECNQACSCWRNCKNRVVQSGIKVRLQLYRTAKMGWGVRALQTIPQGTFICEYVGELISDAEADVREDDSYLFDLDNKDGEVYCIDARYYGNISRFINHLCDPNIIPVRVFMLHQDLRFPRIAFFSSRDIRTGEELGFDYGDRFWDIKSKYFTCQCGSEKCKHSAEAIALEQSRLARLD
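Readings reflect AlphaScreen signal from monomethyl-H3K9 antibody detection. HMT at 20 nM; substrate b-H3K9 500 nM; cofactor SAM 20 uM; 2 h RT reaction; compounds tested as titrations in qHTS with 15 min preincubation.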
Tau FP inhib = inhibitors of human tau fibril formation. P10636. K18 P301L tau heparin fibrillization, Alexa594 FP, 6 h. Potency, µM (highest dose often 57.7 µM), usual class: inhibitors. hit rate 0.39% among 280,000. AID 1468; also: nearly all actives have a fitted effect of over 55% in size
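Read-out: fluorescence polarization of Alexa 594-labeled tau (0.24 uM), 555 nm excitation, 632 nm emission. Mixtures held 15 uM unlabeled K18 P301L, compound and 20 uM heparin, pH 7 acetate buffer, incubated 6 hr at 37 C.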
Numbers stand for hits; n = inactive; u = inconclusive; x = not tested or not shown; ! = not confirmed by another sample; [ ] = dose if it differs, or a comment. Compounds with a hit are over-represented: about 11% of the library has one in this group of screens. Unless noted, calls follow the shape of the dose curve; as a rule, active = well fitted curve in the direction sought with a large enough effect; inconclusive = small, poorly fitted or top-dose-only effect, or another doubt; inactive = no such curve, though single readings can be large; an effect the other way counts as inactive or inconclusive.

SMILES | Tau fibril ThT | Tau fluor counter | FBPA coupling cs | Sfp inh | G9a inh | Tau FP inhib
O=C1c2cccc3c([N+](=O)[O-])ccc(c23)C(=O)N1c1ccccn1 | n | n | x | n | 70.8µM | n
N#C/C(C(=O)Nc1ccc(Cl)cc1)=C(/S)Nc1ccccc1 | x | x | n | 0.79µM | 1.6µM | x
COC(=O)[C@H](C)NC(=O)C/C=C\[C@@H](C)CO | n[11.5 µM] | n[11.6 µM] | n | n | x | n[11.6 µM]
CC(Sc1nnc(-c2cccnc2)n1C)C(=O)N1CCOCC1 (centres undefined) | x | x | x | x | n[0.501 µM] | x
COc1cc(/C=N/NC(=O)C(Cc2c[nH]c3ccccc23)NC(=O)OCC(C)C)cc([N+](=O)[O-])c1O (centres undefined) | 14µM | n | n | n | u | n
Cn1cc(S(=O)(=O)N2CCCC(C(=O)O)C2)cn1 (centres undefined) | n | n | n | n | n | n
Cc1ccc(-c2nn(-c3ccccc3)cc2CNCc2ccccc2)cc1 | u | n | n | 18µM | x | n
CCSc1nc2ccccc2n1C(=O)/C=C/c1ccc(OC)c(OC)c1 | 7.94µM | n | n | 56.2µM | u | 7.94µM
COC(=O)c1sccc1NC(=O)Nc1cccc([N+](=O)[O-])c1 | x | x | n | n | x | x
CCOC(=O)c1c(NC(=S)Nc2ccccc2)sc2c1CCN(CCc1ccccc1)C2 | u | n | n | u | u | n
CCNc1ncc2nc(-c3ccccc3)c(=O)n(C[C@H]3CCCO3)c2n1 | x | x | n | n | n[0.501 µM] | x
CN1CCN(CCCN2c3ccccc3Sc3ccc(Cl)cc32)CC1 | u | u | n | u | 16µM! | n
NC(=O)Nn1c(CCC(=O)O)ccc1-c1ccc(Cl)cc1 | n | n | n | n | n[12.7 µM] | n
Cc1ccc(C(OCC(C)(C)C[N+](C)(C)C)c2ccccc2)cc1 (centres undefined) | n | n | n | 45µM | n | n
CC1=C/C(=C/N(C)c2ccccc2)C(=O)S1 | 20µM | n | n | 28.2µM | u | u
CN1CCN(CCOc2ccc(-c3ccccc3)cc2)CC1 | x | x | n | n | 50µM | x
O=C(NCC1CC1)Nc1cccc(C(F)(F)F)c1 | x | x | n | n | n[0.501 µM] | x
Cc1nn(C(C)c2n[nH]c(=S)n2-c2cccc(Cl)c2)c(C)c1[N+](=O)[O-] (centres undefined) | n | n | n | n | 3.5µM | n
COCCN(C(=S)Nc1ccc(OC)cc1)C1CCN(C(C)C)CC1 | n | n | n | n | n | n
CC(C)(C)OC(=O)N1CCC(c2c(C(=O)NCc3ccccc3)cnn2-c2ccc(F)cc2)CC1 | n | n | x | x | n | n
COC(=O)c1ccc(C2NC(C(=O)O)CS2)cc1 (centres undefined) | n | n | n | 56µM | 3.5µM | n
COc1cc(-c2nnc(SCC(=O)Nc3ccc(F)c(Cl)c3)o2)cc(OC)c1OC | n | n | x | x | n | n
O=C(NCCC1CCCCN1S(=O)(=O)c1ccccc1)C(=O)NC1CCCC1 (centres undefined) | x | x | x | x | n[0.501 µM] | x
Cc1ccc(Cn2ncc(Cl)c(Cl)c2=O)cc1 | n | n | n | n | n | n
COc1ccc(-c2cc(C(F)F)nc(-n3nc(C)cc3C)n2)cc1 | u | n | n | 50µM | n[12.7 µM] | n
SMILES | Tau fibril ThT | Tau fluor counter | FBPA coupling cs | Sfp inh | G9a inh | Tau FP inhib
CCOc1ccccc1CN(CCc1ccc2c(c1)OCO2)Cc1cc(OC)c(OC)cc1OC | n | n | x | x | 0.71µM | n
O=C(O)CNc1nc(-c2ccccc2)nc2c1oc1ccccc12 | u | n | n | n | n | n
COc1ccccc1-c1nn(CCC(=O)Nc2ccccc2)c2nc(C)cc(C)c12 | n | n | x | x | n | n
COc1ccc2sc(NC(=O)c3ccco3)nc2c1 | n | n | n | n | 7.08µM | n
COc1ccc(CCNC(=O)CCc2c(C)nc3cc(-c4ccccc4)nn3c2C)cc1OC | u | n | x | x | n | n
NC(=S)NNc1c(F)c(F)c(F)c(F)c1F | n | n | n | 40µM | 35µM | n
COc1ccc(C(=O)NNC(=S)Nc2ccccc2)cc1 | n | n | n | n | 45µM | n
O=C(CN1CCOCC1)Nc1ccc(Oc2ccc(NC(=O)CN3CCOCC3)cc2)cc1 | n | n | n | n | 11µM | n
COc1ccc(Nc2nnc(Cc3ccncc3)c3ccccc23)c(OC)c1 | x | x | n | n | n[0.501 µM] | x
COC(=O)c1c(NC(=O)CCCOc2ccccc2C)sc2c1CCC2 | n | n | x | x | n | n
COc1ccc2nc(N)sc2c1 | n | n | n | n | n[12.7 µM] | n
Cc1nnc(SCC(=O)N(C2CCCCC2)C2CCS(=O)(=O)C2)n1N (centres undefined) | x | x | x | x | n | x
CC(=O)c1cccc(NC(=S)N2CCc3ccccc32)c1 | x | x | n | n | 35µM | x
Cc1ccnc(NC(=O)CCC(=O)c2cc(C)sc2C)c1 | x | x | x | x | n | x
O=C(N/N=C\c1cc(Br)c(Br)o1)c1cncc(Br)c1 | u | n | n | n | n | n
CN(C)c1ccc(N=C/C=C2/N(C)c3ccccc3C2(C)C)cc1 | 3.2µM | u | n | n | 7.1µM | u
O=C(Nc1ccc(N2CCN(c3ncccc3C(F)(F)F)CC2)nc1)c1cccs1 | 7.94µM | 12.6µM[quencher] | n | n | u | n
Cc1ccc(CNC(=O)C2CCC(CNS(=O)(=O)c3ccc(C)cc3)CC2)cc1 (centres undefined) | n | n | x | x | n | n
Cn1nc(C(F)(F)F)c2cc(C(=O)O)sc21 | n | n | n | n | n | n
Cc1nonc1CN(C)C(=O)CC1C(=O)NCCN1Cc1cccc(C(F)(F)F)c1 (centres undefined) | n | n | n | n | 50µM | n
CC1CC(=O)N(CC(=O)NCc2ccc(F)cc2)c2ccccc2S1(=O)=O (centres undefined) | x | x | n | n | n | x
CCNC(=S)N(CCc1c(C)[nH]c2ccccc12)Cc1cc(OC)c(OC)c(OC)c1 | n | u | n | n | 89µM | n
CCC1(O)CC2CN(CCc3c([nH]c4ccccc34)[C@@](C(=O)OC)(c3cc4c(cc3OC)N(C)C3[C@]45CCN4CC=C[C@@](CC)([C@@H](OC(C)=O)[C@]3(O)C(=O)OC)[C@H]45)C2)C1 (some centres undefined) | u | n | x | x | u | n
COC(=O)c1cc(=O)n(CCc2ccc(OC)c(OC)c2)c(=Nc2ccc(F)c(Cl)c2)s1 | u | n | n | u | 25µM | n
NC(CCC(=O)NCS(=O)(=O)O)C(=O)O (centres undefined) | n | n | x | 50.1µM | n[12.7 µM] | n
CCOC(=O)C1CCCN(C(=O)c2sc3nc(-c4ccc(OC)cc4)cn3c2C)C1 (centres undefined) | u | n | n | n | 40µM | n
